Screens deposited in PubChem by several laboratories.
Hits are enriched below; roughly 1.3% of the tested compounds scored in any of these assays.
COUP-TFII inh = NR2F2 transcriptional activity inhibitors, primary screen, cell-based, luciferase reporter, HEK293T, luminescence; COUP transcription factor 2 (Homo sapiens), P24468; HEK293T NGFI-A luciferase reporter; inhibition, % at 8.6 µM; 0.7% of 370,000 active;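 active = inhibition above a per-plate cutoff, mean inhibition of test wells between control levels plus 3 SD, cut at about 38% in these data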;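 also: cells cotransfected with COUP-TFII expression vector driving the NGFI-A reporter; 0% = median of COUP-TF2 test wells and 100% = reporter-only cells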
Target sequence (P24468 whole entry, looked up): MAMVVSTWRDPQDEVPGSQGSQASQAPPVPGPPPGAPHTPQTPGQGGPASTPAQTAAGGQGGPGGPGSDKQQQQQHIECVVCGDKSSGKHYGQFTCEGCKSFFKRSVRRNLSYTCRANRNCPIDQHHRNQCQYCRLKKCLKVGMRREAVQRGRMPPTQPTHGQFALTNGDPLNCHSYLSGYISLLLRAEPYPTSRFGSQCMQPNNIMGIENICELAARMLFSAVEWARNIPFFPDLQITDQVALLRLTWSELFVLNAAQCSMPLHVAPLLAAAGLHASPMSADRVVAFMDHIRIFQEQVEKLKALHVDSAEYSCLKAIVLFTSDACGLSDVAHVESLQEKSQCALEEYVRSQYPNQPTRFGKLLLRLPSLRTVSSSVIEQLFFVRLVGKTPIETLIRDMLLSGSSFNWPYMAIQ
SRC2 inh = inhibition of GAL4-SRC2 driven luciferase reporter, primary screen, SRC2 inhibitor project, cell-based, luminescence | HEK293 GAL4-SRC2 luciferase reporter | Nuclear receptor coactivator 2 (Homo sapiens), Q15596 | 0.17% of 370,000 active | inhibition, % at 9 µM;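 active = inhibition above the mean inhibition of all tested compounds plus 3 SD, set per campaign, cut at about 52% in these data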;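 also: 0% = DMSO treated cells and 100% = cells given Gossypol at 36 µM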
Gli-Sufu block = Gli-Sufu pathway antagonists, primary screen, luciferase luminescence, Sufu-KO-LIGHT cells, uHTS; inhibition, % at 5 µM; AID 588413, 2011; 0.74% of 340,000 active; Sufu-KO-LIGHT fibroblasts, Gli luciferase reporter luminescence;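 active = inhibition above about 55%, limit read from the data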;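 also: 0% = DMSO-treated cells and 100% = wells with medium but no cells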
NR5A2 inv ag = LRH-1 (NR5A2) inverse agonists, primary screen, cell-based, luminescence, HEK293T, StAR-luciferase reporter. AID 602396, 2012. Nuclear receptor subfamily 5 group A member 2 (Homo sapiens), O00482. inhibition, % at 3.6 µM. 0.13% of 360,000 active. LRH-1 transfected, 24 h;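 active = inhibition above the mean inhibition of all tested compounds plus 3 SD, cut at about 73% in these data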;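 also: 0% = DMSO wells and 100% = reporter-only cells lacking LRH-1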
SRC3 inh = SRC3 coactivator transcriptional activity inhibitors, primary screen, cell-based, luminescence. Nuclear receptor coactivator 3 (Homo sapiens), Q9Y6Q9. 0.17% of 360,000 active. HEK293 GAL4-SRC3 luciferase reporter. inhibition, % at 3.6 µM;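 active = inhibition above a per-campaign cutoff, the mean of all compounds plus 3 SD, cut at about 60% in these data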;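 also: 0% = DMSO-treated cells and 100% = gossypol-treated cells at 36 µM; higher means less SRC3-driven luciferase light from the GAL4 reporter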
NCOA1 inh = SRC1 coactivator transcriptional activity inhibitors, primary screen, cell-based, luminescence. 0.12% of 360,000 active. HEK293 GAL4-SRC1 luciferase reporter. inhibition, % at 3.6 µM. Nuclear receptor coactivator 1 (Homo sapiens), Q15788;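 active = inhibition above the campaign mean plus 3 SD, with each screening campaign given its own cutoff, cut at about 60% in these data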;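 also: 0% = DMSO treated cells and 100% = gossypol at 36 µM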
* = called active by the depositor; · = not tested or not shown.

SMILES | COUP-TFII inh | SRC2 inh | Gli-Sufu block | NR5A2 inv ag | SRC3 inh | NCOA1 inh
COc1cc(CN2CCN(CC#Cc3ccccc3)CC2CCO)cc(OC)c1 (stereo unspecified) | 18 | 18 | 57* | 8 | -4 | 15
COc1ccc(C(=O)Nc2nc3ccccc3s2)c(OC)c1 | 99* | 93* | 88* | 93* | 91* | 89*
CC(C)(C)OC(=O)NCc1cc(F)ccc1/C=C/S(=O)(=O)NCc1ccccc1 | -67 | -15 | · | · | · | ·
C[C@H]1COC(=O)[C@H](NC(=O)OCC2c3ccccc3-c3ccccc32)C/C=C\C[C@H](CC(=O)N(CCO)Cc2ccccc2)C(=O)N1 | 3 | -1 | 38 | -7 | -6 | -1
O=C(NCc1ccccc1)c1cc(C2CCCN(C(=O)C3CC3)C2)on1 (stereo unspecified) | -26 | 15 | · | -27 | -29 | -38
CSc1nc(SCC(N)=O)c2c3c(sc2n1)CN(C)CC3 | -1 | -12 | 99* | 10 | 4 | 13
CCC[C@H](/C=C/C(=O)OC(C)(C)C)Sc1ccc(OC)cc1 | -19 | -26 | · | · | · | ·
O=S(=O)(c1ccc(Cl)cc1)N1CCCC1c1nc(-c2ccc(Cl)cc2)no1 (stereo unspecified) | 3 | 95* | 1 | -1 | 7 | -3
Cc1nc2ccc(S(=O)(=O)NCC(=O)NCc3cccs3)cc2s1 | -7 | -25 | · | · | · | ·
Cc1ccc(S(=O)(=O)Nc2cccc3cccnc23)c([N+](=O)[O-])c1 | -6 | -86 | 61* | -7 | -17 | -8
COC(=O)[C@]1(C#N)CC(=O)N(C)[C@@H]1c1ccccc1 | -2 | -6 | · | · | · | ·
CS(=O)(=O)c1ccc(Sc2nc3ccccc3s2)c([N+](=O)[O-])c1 | · | · | 9 | 20 | 73* | 11
CC[C@@]1(O)C(=O)OCc2c1cc1n(c2=O)Cc2cc3c(CN(C)C)c(O)ccc3nc2-1 | -5 | 45 | 61* | 86* | 71* | 22
Cc1cc(O)c2c(c1O)C(=O)[C@]13C(=C2O)C(=O)[C@@H]2[C@@H](O)[C@H]1[C@@H]1[C@H](O)[C@H]3C(=O)C3=C(O)c4c(O)cc(C)c(O)c4C(=O)[C@]312 | · | · | 78* | 96* | 75* | 72*
CCOC(=O)N1CCN(C(=O)C2CCCN(Cc3nc(-c4ccc(Cl)cc4)oc3C)C2)CC1 (stereo unspecified) | 73* | 10 | 9 | 42 | 3 | 19
CCCCNc1nc2c(c(=O)n(C)c(=O)n2C)n1CCC | 21 | -2 | 6 | -6 | 9 | 2
Oc1c(Br)cc(Br)cc1/C=N/Nc1ccc(Cl)nn1 | 1 | -12 | 90* | -1 | 17 | 5
NC(=S)n1[nH]c(-c2ccc([N+](=O)[O-])cc2)c(N=Nc2ccc(Cl)cc2)c1=O | · | · | 60* | 24 | 10 | -42
Clc1ccc(C2Nc3cccc4cccc(c34)N2)c(Cl)c1 | 8 | 9 | -34 | -3 | 10 | 3
O=c1cc(C(Cl)(Cl)Cl)oc2c1ccc1ccccc12 | 25 | 29 | 65* | 3 | -16 | -46
COc1ccccc1CC(NC(C)=O)C(=O)NC1CCN(C(=O)NCc2ccccc2)CC1 (stereo unspecified) | -14 | -5 | 0 | 0 | 9 | 15
CC(=O)Nc1ccc(NC(=O)c2ccc(-c3ccnn3C)c3ccoc23)cc1 | 7 | 53* | · | 9 | -10 | -1
CN1CC=C(c2ccccc2)N(c2ccc(Br)cc2)C1=O | 26 | 2 | · | · | · | ·
CC[n+]1c(/C=C/N(C)c2ccccc2)n(-c2ccccc2)c2ccc(-c3nc4ccccc4s3)cc21 | · | · | 91* | 90* | 83* | 82*
C=CC(=O)Nc1cccc(Nc2nc(N[C@H]3CC[C@H](N(C)C)CC3)nc3c2ncn3C(C)C)c1 | · | · | 76* | 98* | 87* | 88*
SMILES | COUP-TFII inh | SRC2 inh | Gli-Sufu block | NR5A2 inv ag | SRC3 inh | NCOA1 inh
COc1cccc2[nH]c3c(N4CCN(Cc5ccc6c(c5)OCO6)CC4)ncnc3c12 | -14 | -8 | · | · | · | ·
CC(C)C(=O)NC(c1cccc([N+](=O)[O-])c1)c1ccc2cccnc2c1O (stereo unspecified) | -10 | 17 | 74* | 6 | 20 | 17
NC(=O)c1c(N)[nH]c(C(=O)c2ccccc2)c1-c1ccccc1 | 9 | 18 | · | · | · | ·
CN(C)S(=O)(=O)c1ccc(-c2csc(N/N=C/c3ccco3)n2)cc1 | 20 | 30 | 6 | 1 | 73* | 59
COC(=O)C1CN(CCc2ccccc2)CCS(=O)(=O)N1Cc1ccc(C)cc1 (stereo unspecified) | 9 | 7 | · | · | · | ·
C/C(=N\NC(=O)c1cc(Br)ccc1O)c1ccccn1 | 2 | 19 | 66* | -31 | -5 | -9
Cc1ccc(-c2c(C)nn3c(N4CCOCC4)cc(C)nc23)cc1 | -15 | 10 | 56* | 6 | -18 | -21
c1ccc(-c2cccc(-c3ccccn3)n2)nc1 | · | · | 85* | 98* | 84* | 81*
COCCC1CCCCN1C(=O)c1cc(COc2ccc(C)nc2)on1 (stereo unspecified) | 19 | 21 | 31 | 1 | 20 | -20
CCCCCCCCN1C(=O)[C@@H](CC(=O)NCc2ccc(C)o2)C[C@@]2(C(=O)OC)C1=C[C@H](COCc1ccccc1)O[C@@H]2C | 15 | 15 | · | · | · | ·
COc1ccccc1CNC(=O)CCNS(=O)(=O)c1ccc2[nH]c(=O)oc2c1 | 4 | 7 | 57* | -10 | 8 | 2
CC1CCN(Cc2c(C(=O)N/N=C/c3cc(Cl)ccc3O)nnn2-c2nonc2N)CC1 | -4 | -39 | 80* | 8 | 57 | 40
CC(=NNC(=S)N1CCN(C2CCCCCC2)CC1)c1ccccn1 | 32 | 27 | 65* | 65 | 69* | 73*
CC(C)OC(=O)c1ccc(NCc2cc(O)ccc2O)cc1 | 22 | 60* | 16 | -18 | -13 | -65
C[C@@H]1C[C@H]2[C@@H](Cc3ccccc3)C(=O)N3[C@H](c4ccccc4)[C@H](C)C[C@H]3[C@@H](Cc3ccccc3)C(=O)N2[C@@H]1c1ccccc1 | -6 | 2 | · | · | · | ·
C#CCCCN([C@H](C(=O)OC)C(C)C)S(=O)(=O)c1ccc(F)cc1Br | 16 | 9 | · | · | · | ·
CCCn1c(NCc2ccco2)nc2c1c(=O)n(C)c(=O)n2C | 9 | 9 | 6 | 1 | -3 | -13
Cc1cc(C)cc(C(=O)OCCCN(C)C2CN(Cc3cn(Cc4ccccc4C(F)(F)F)nn3)S(=O)(=O)C2)c1 (stereo unspecified) | 10 | 10 | · | · | · | ·
CCC(C)(C)c1ccc(Oc2cccc(C(=O)O)c2)cc1 | -20 | -26 | -43 | -75 | -73 | -86
CCN(CC)c1ccc2c(c1)OC(N)=C(C#N)C2c1cccnc1 (stereo unspecified) | -4 | 32 | 62* | 15 | 7 | -17
COc1cc(C(=O)NCCCN(C)C)ccc1OCC(=O)Nc1cccc(C(F)(F)F)c1 | -1 | -31 | 10 | -8 | 12 | 3
